# Compounds with a hit are over-represented: about 3% of the library has one in this group of screens.
# VDR inh – vitamin D3 receptor (human) inhibition; AID 504847; Potency, µM, hits mostly inhibitors; VDR-SRC2-3 peptide fluorescence polarization, 2 h; P11473; actives 0.93% (n = 400,000)
#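 Fluorescence polarization assay measuring small-molecule disruption of VDR binding to the coregulator peptide SRC2-3. Compounds were pin-transferred (23 nl) into the reagent mix and incubated 2 h at room temperature before reading.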
# KAT2A inh – GCN5L2 (KAT2A) acetyltransferase inhibition; Q92830; GCN5L2 HAT assay, ThioGlo1 CoA-SH fluorescence; Potency, µM (highest dose often 58.9 µM), most hits filed as inhibitors; actives 0.21% (n = 390,000); AID 504327
#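 ThioGlo1-coupled HAT assay: 20nM GCN5L2, 70uM acetyl-CoA, 75uM H3(1-25) peptide, pH 7.5. Fluorescence read at 340/540nm at start and after 20 min at room temperature.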
# 12-LOX inh – blocks human arachidonate 12S-lipoxygenase. Potency, µM (doses to about 108 µM), hits mostly inhibitors. actives 1.1% (n = 580,000). AID 1671190. purified 12hLO, xylenol orange hydroperoxide absorbance
# Target sequence (P18054 whole entry, looked up): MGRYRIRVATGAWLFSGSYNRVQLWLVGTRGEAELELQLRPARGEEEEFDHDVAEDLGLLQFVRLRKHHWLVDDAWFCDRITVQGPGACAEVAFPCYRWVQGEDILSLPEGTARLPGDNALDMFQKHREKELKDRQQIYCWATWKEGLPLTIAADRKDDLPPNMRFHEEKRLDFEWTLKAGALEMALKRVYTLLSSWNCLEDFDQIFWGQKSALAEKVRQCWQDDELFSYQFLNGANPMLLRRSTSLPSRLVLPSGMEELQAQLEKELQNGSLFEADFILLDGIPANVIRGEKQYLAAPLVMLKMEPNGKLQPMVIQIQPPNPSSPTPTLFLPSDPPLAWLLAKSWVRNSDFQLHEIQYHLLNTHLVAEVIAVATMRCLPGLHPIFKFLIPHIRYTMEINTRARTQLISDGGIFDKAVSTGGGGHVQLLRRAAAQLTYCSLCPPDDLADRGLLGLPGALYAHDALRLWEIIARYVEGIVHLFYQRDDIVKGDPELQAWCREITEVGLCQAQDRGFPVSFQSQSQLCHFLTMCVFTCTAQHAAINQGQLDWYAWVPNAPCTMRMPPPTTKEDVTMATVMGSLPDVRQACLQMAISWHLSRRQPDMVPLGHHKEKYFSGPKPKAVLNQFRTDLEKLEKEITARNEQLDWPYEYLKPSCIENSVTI
#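 Purified human 12hLO at 150 nM in 25 mM Hepes, 0.01% Triton X-100, pH 7.0, preincubated 15 min at room temperature with compound. Reaction started with 40 uM arachidonic acid, 30 min at room temperature. Hydroperoxide measured by Fe-xylenol orange, 573/405 nm absorbance ratio.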
# PLK1 PBD inh – blocks phosphopeptide binding to human PLK1 polo-box domain; actives 2.8% (n = 360,000); Potency, µM, most hits filed as inhibitors; P53350; Plk1 PBD binding of FITC phosphopeptide, fluorescence polarization; note: series mostly up to about 57 µM; nearly all actives have a fitted effect of over 65% in size
# Hits are given with their value; 0 = inactive; ? = inconclusive; - = no result given; ! = a repeat was not active; [ ] = another dose, or the depositor's remark. Calls come from the whole dose curve; as a rule, active = well fitted curve in the direction sought with a large enough effect; inconclusive = small, poorly fitted or top-dose-only effect, or another doubt; inactive = no such curve, though single readings can be large; an effect the other way counts as inactive or inconclusive.
SMILES,VDR inh,KAT2A inh,12-LOX inh,PLK1 PBD inh
COc1ccc(C2C3=C(CCCC3=O)OC3=C2C(=O)CCC3)cc1OC,-,-,0,-
COc1cc2c(CCNC(C)=O)c[nH]c2cc1O,0,0,40µM!,0
COc1ccccc1CNC(=O)c1cc(C)nn1-c1ccccc1,0,0,0,0
COC(=O)C1=C(C)N(Cc2ccc(Br)cc2)C(=S)NC1c1ccc(OC)cc1 (stereo unspecified),-,-,45µM,-
Cc1ccc2nc(-c3ccc(C)c(NC(=O)c4ccc([N+](=O)[O-])cc4)c3)oc2c1,-,-,0,-
NNC(=S)Nc1ccc(Br)cc1,-,-,7.08µM,-
c1ccc2c(c1)OCC(c1nn3c(Cn4nnc5ccccc54)nnc3s1)O2 (stereo unspecified),?,?,?,23.8µM
CN(C)S(=O)(=O)c1cccc(-c2nn(-c3ccccc3)cc2/C=C2\SC(=S)NC2=O)c1,0,?,?,21µM
CCCCc1ccc(-c2ccc(C#N)cc2)nc1,-,-,0,-
COc1ccccc1-n1[nH]c(C)c(Cc2ccccc2Cl)c1=O,-,-,0,-
CSc1ccc(CNc2ncc(-c3cccc([N+](=O)[O-])c3)n2C)cc1,0,0,0.71µM,0
O=C(NCc1cccnc1)c1cc(S(=O)(=O)N2CCCCC2)ccc1Cl,0,0,0,0
Nc1c(C(=O)NCc2cccnc2)sc(=S)n1-c1ccccc1,?,0,0,17µM
O=C1/C(=C/c2cccc(F)c2)C(c2ccccc2)Oc2ccccc21 (stereo unspecified),-,-,0,-
CC(C)Oc1c(I)cc(I)cc1/C=C(\C#N)c1nc2ccccc2[nH]1,-,-,0,-
CC1CCCC(=C\c2ccccc2)/C1=N/O (stereo unspecified),?,0,0,27µM
CCOC(=O)Cc1csc(NC(=O)NC2(C(F)(F)F)Oc3cc(Cl)c(Cl)cc3O2)n1,0,0,0.631µM,21.2µM
COc1ccc(-c2csc(NC3CCCCC3)n2)c(OC)c1,0,0,?,?
O=C(/C=C/c1c(F)cccc1Cl)c1ccc(O)cc1,79µM,0,?,0
CC(=O)Oc1cc2c3c(c1)/C(=C1/SC(=S)NC1=O)C(=O)N3C(C)(C)C=C2C,?,0,0,27µM
CNC(=O)c1ccc(CNC(=O)C2CCCC2)cc1,-,-,0,-
O=C1ON=C(c2ccccc2)/C1=C/c1ccc(O)c(O)c1,45µM,0,?,?
CCOC(=O)Nc1ccc2c(c1)nc(CN1CCN(C(C)=O)CC1)n2C,0,0,0,0
CC(=O)Nc1ccc(S(=O)(=O)Nc2nnc(C3CCCCC3)s2)cc1,0,0,?,23.8µM
CCCCN(C(=O)c1ccc(-c2ccc([N+](=O)[O-])cc2)o1)c1c(N)n(CC(C)C)c(=O)[nH]c1=O,0,0,?,0
SMILES,VDR inh,KAT2A inh,12-LOX inh,PLK1 PBD inh
Cc1noc(C(=O)Nc2ccccc2C(F)(F)F)c1Cl,0,0,0,30µM
Cn1c(SCC(=O)N2CCCC2)nc2cccnc21,0,0,0,0
CCCCc1ccc(NC(=S)NCCc2ccc(Cl)cc2)cc1,-,-,32µM,-
CN1CCC(NC(=O)c2ccc3c(c2)n(Cc2ccc(F)cc2)c(=O)c2ccnn23)CC1,-,-,20µM,-
Cc1ccc(-c2nn3c(N(C)C)cc(C)nc3c2C)cc1,-,-,0,-
Cc1cccc2c(Cl)cc(=O)[nH]c12,-,0,0,-
Cc1ccc(-n2sc3ccccc3c2=O)cc1S(=O)(=O)N1CCCCC1,?,2.24µM,0.0891µM,0.844µM
CN1CCc2c(sc3c2C(=O)NC(c2ccccc2)N3)C1 (stereo unspecified),70.8µM,0,0,0
Cc1cc(C(=O)COC(=O)c2ccccc2Br)c(C)n1CC1CCCO1 (stereo unspecified),0,0,0,0
O=C(NCCCNC(=O)c1cc(Cl)ccc1Cl)c1nc2ccccc2c(=O)[nH]1,-,-,0,-
Cc1ccc(S(=O)(=O)c2c(C)c(C)n(Cc3ccco3)c2N)cc1,-,-,44.7µM,-
COc1ccc(CNC(=O)/C=C/c2ccc(OCCCF)cc2)cc1,0,0,0,0
COC(=O)C1Sc2[nH]c(=O)sc2C2c3ccccc3OC(=O)C12 (stereo unspecified),0,0,0,0
COc1ccc(-c2cc(=O)oc3cc(OCC(=O)Nc4ccccn4)ccc23)cc1,?,0,0,3µM
O=c1c(-c2ccc([N+](=O)[O-])cc2)coc2c(O)c(O)ccc12,0,0,6.3µM,0
Cc1c(C=O)c2ccccc2n1C,-,-,0,-
COC(=O)CSc1nc2nc(-c3cccs3)cc(C(F)(F)F)c2c(=O)[nH]1,0,0,0,0
Fc1ccc(C(c2ccc(F)cc2)N2CCN(C/C=C\c3ccccc3)CC2)cc1,0,11µM,?,-
O=C(c1ccc(Br)cc1)c1cc2ccc(O)cc2oc1=O,?,0,0,10.6µM
N#Cc1c(C#N)c(SSc2c(C#N)c(C#N)c(N)n2-c2ccccc2)n(-c2ccccc2)c1N,?,-,0.355µM,2.67µM
Cn1sc(NC(=O)c2ccccc2Cl)nc1=O,?,?,45µM,30µM
O=C(c1ccccc1)N1CC2(CCCN2CC2CC2)Cc2ccccc21 (stereo unspecified),-,-,0[6.33 µM],-
Cc1c(-c2ccccc2)c(=O)oc2c(CN3CCCC3)c(O)ccc12,0,35µM,0,-
CCOC(=O)c1ccc(/C=C2/C=C(c3ccccc3)N(c3ccc(Cl)c(C(=O)O)c3)C2=O)cc1,?,0,44.7µM,0
Cc1ccccc1-c1cc(C(=O)NCCc2ccccc2)c2ccccc2n1,-,-,0,-
SMILES,VDR inh,KAT2A inh,12-LOX inh,PLK1 PBD inh
O=S(Cc1cccc(C(F)(F)F)c1)Cc1ccc(F)cc1Cl (stereo unspecified),-,-,0,-
CC(=O)OCCCNc1cc(Sc2ccc(Cl)cc2)c2nonc2c1[N+](=O)[O-],10µM,0,?,1.19µM
CCNC(=O)NC(=O)C(C)OC(=O)Cc1c[nH]c2ccccc12 (stereo unspecified),-,-,0,-
Cc1[nH]c2ccccc2c1C(c1ccncc1)N1CCC(C)CC1 (stereo unspecified),0,0,0,?
Cc1ccc(CNC(=O)N2CCCC2c2nc(CCOc3ccc(F)cc3)no2)cc1 (stereo unspecified),-,-,0,-
CC(C)C(C(=O)O)N1C(=O)/C(=C/c2ccc(Br)cc2)SC1=S (stereo unspecified),5µM,?,-,-
COCCSc1ccccc1C(=O)Nc1ccc(Cl)cc1,0,0,18µM,0
NC(=NCCc1c[nH]c2ccccc12)NC(=O)c1ccc(Cl)cc1,0,0,40µM,0
CCOC(=O)COc1c(OC)cc(Cl)cc1C1NC(=O)NC(C)=C1C(C)=O (stereo unspecified),0,0,0,0
CCc1noc(-c2cccn3c(CNC(=O)c4cc(Cl)ccc4F)nnc23)n1,-,-,0,-
CCCCC(CC)C(=O)Nc1ccc(F)c(F)c1 (stereo unspecified),-,-,0,-
Cc1ccc(C)c(NS(=O)(=O)c2ccc3[nH]c(=O)[nH]c3c2)c1,0,0,0,0
